Results: ChEMBL document CHEMBL1157539, “Thousands of chemical starting points for antimalarial lead identification” (Nature, 2010)

system: HepG2; experiment: GSK_TCMDC: Percent inhibition of human HepG2 cell line. Test compounds present at 10uM.; assay type: functional

SMILES	Inhibition
CC(C)n1cc2c(ccc3nc(N)nc(N)c32)n1	65%
CCN(CC)CCN(Cc1ccc(-c2ccc(C(F)(F)F)cc2)cc1)C(=O)Cn1c(CCc2cccc(F)c2F)nc(=O)c2cc(C)ccc21.O=C(O)C(O)C(O)C(=O)O	19%
COc1ccc(-n2c(=O)c3c(n4c(SC(C)C)nnc24)-c2ccccc2CC32CCCCC2)cc1	0%
Cc1nc(-c2ccncc2)sc1C(=O)Nc1ccc(Cl)cc1C(=O)Nc1ccc(Cl)cc1	2%
CC(c1cccc(Nc2nccc(-c3c(-c4cccc(NC(=O)c5c(F)cccc5F)c4)nn4ccccc34)n2)c1)S(C)(=O)=O (stereo not given)	76%
Cl.O=S(=O)(NCCCN1CCOCC1)c1ccc2nccc(Nc3ccc(Oc4ccccc4)cc3)c2c1	1%
COc1cc2nc(NCc3ccc(S(N)(=O)=O)cc3)nc(Nc3ccc(Oc4ccccc4)cc3)c2cc1OC	14%
Cc1cc(C(=O)Nc2ccc3c(c2)CCN3C2CCN(Cc3ccc(F)cc3Cl)C2)no1 (stereo not given)	7%
O=C(NCc1ccc(Cl)cc1)c1ccc(CN2CCCN(Cc3cccc(O)c3)CC2)cc1.O=C(O)C(F)(F)F	25%
C=CCOC(=O)N1CCC(CNCc2cccc(-c3ccc(-c4nc5cccc(C)c5[nH]4)cc3)c2)C1.O=C(O)C(F)(F)F (stereo not given)	24%
CCCc1ccc(NC(=O)c2ccc(CN3CCCN(Cc4ccc(OC)cc4)CC3)cc2)cc1.O=C(O)C(F)(F)F	47%
CN1CCN(Cc2cc(NC(=O)c3ccc(-c4ccc(Cl)cc4Cl)cc3)ccc2-c2ccccc2)CC1	52%
O=C(O)C(F)(F)F.O=C1CCCN1CCCNCc1ccc(-c2ccc(-c3nc4cc(F)ccc4[nH]3)cc2)cc1	16%
CCCc1cc(Cc2cnc(N)nc2N)cc(OC)c1OC	2%
COc1ccc2c(c1)CC(CNC[C@H](O)c1cccc(Cl)c1)CC2 (stereo not given in full)	1%
Cc1cc(=NN=Cc2ccccc2Cl)c2ccccc2[nH]1	0%
Cc1cccnc1Nc1nc(-c2ccccn2)cs1	60%
CC(C)NC(C)(C)CN(Cc1ccc(-c2ccc(C(F)(F)F)cc2)cc1)C(=O)Cn1c(CCc2cccc(F)c2F)nc(=O)c2ccccc21	44%

SMILES	Inhibition
COc1cc2ccccc2cc1CNCCCCCCNCc1cc2ccccc2cc1OC.CS(=O)(=O)O	98%
CC(=O)Nc1ccc(C(=O)Nc2ccc(-c3cccc(-c4nc5ccccc5[nH]4)c3)cc2)cn1	34%
Cc1ccc(C2=NNC3(S2)C(=O)Nc2ccc(C)cc23)cc1 (stereo not given)	35%
COc1ccc2nccc([C@@H](O)CN3CCC(NC(=O)/C=C/c4ccc(Cl)c(C(F)(F)F)c4)CC3)c2c1	11%
COc1ccc(NC(=O)N2CCCN(CCCCCNC(=O)/C=C/c3ccc(Cl)cc3)CC2)cc1Cl	15%
CN(C)CCOc1cc(NC(=O)Nc2cccc([N+](=O)[O-])c2)ccc1I	8%
COc1ccc2nc(N=C3NC4(c5ccccc5)NC(=Nc5nc6ccc(OC)cc6[nH]5)NC4(c4ccccc4)N3)[nH]c2c1.O=C(O)C(F)(F)F (stereo not given)	0%
CN1CCC(NC(=O)c2cccc(Nc3cc(Nc4cccc(Br)c4)ncn3)c2)CC1	25%
Cc1c(S(=O)(=O)Nc2ccc3nccc(N4CC(C)NC(C)C4)c3c2)sc2ccc(Cl)cc12.Cl (stereo not given)	0%
COc1ccc2nccc(N3CCN(CCNCc4ccc5c(n4)NC(=O)CS5)CC3)c2n1.Cl	10%
COc1cc2nc(NCCCOC(C)C)n3nc(-c4ccccc4)nc3c2cc1OC	0%
O=C(Cc1cccnc1)N(Cc1ccc(-c2ccc(CNCc3cccnc3)cn2)cc1)C1CCN(Cc2ccccc2)CC1.O=C(O)C(F)(F)F	8%
Cc1cccc(CNc2nc(C)cc(N[C@@H](Cc3ccccc3)C(=O)NCCc3ccccc3)n2)c1.O=C(O)C(F)(F)F	24%
Fc1ccc2[nH]c(-c3cccc(-c4cccc(CNCc5cnn(-c6ccccc6)n5)c4)c3)nc2c1.O=C(O)C(F)(F)F	18%
NCc1cccc(-c2ccc3ccnc(N)c3c2)c1	7%
CS(=O)(=O)Nc1ccc2[nH]cc(C3CCN(CC(O)C4CCN(C(=O)/C=C/c5ccc(Cl)c(Cl)c5)CC4)CC3)c2c1.O=C(O)C(F)(F)F (stereo not given)	28%
Cc1cc(-c2cccc3c(NC(=O)N4CCc5cc6nccc(N7CCN8CCC[C@H]8C7)c6cc54)cccc23)cc(C)n1.Cl	12%
